Source: ChEMBL document CHEMBL3988442, “University of Dundee, Small-Polar-MMV Screening Library” (2021)
Out of some 69,000 compounds screened, about 950 (1.4%) showed an effect of 50% or more. This excerpt belongs to a sample that is enriched for strong results.

system: Mycobacterium tuberculosis; assay: Cornell M. t heat shock assay; format: functional, organism-based; set-up: dose or concentration left out as unconfirmed; further: in the data most compounds retested in dose-response had high values

SMILES	Percent Effect [%]
Cc1nc(CN2CCCC2Cn2cccn2)nc2ccccc12 (centres undefined)	33.45
Cc1nc(N2CCOCC2)nc2c1CCN(Cc1nccn1C)CC2.O=C(O)C(F)(F)F	-4.986
NC(=O)c1ccc(CN2C(=O)C3(CCNCC3)Nc3ccccc32)cc1	0.2477
O=C(NCC1CC1)[C@H]1C[C@H]2OCC[C@H]2N(CCc2ccccc2)C1.O=C(O)C(F)(F)F	-0.2328
O=C1NCC2(CCCN(C(=O)CCn3cnc4ccccc43)CC2)O1 (centres undefined)	-31.86
OC(CN(Cc1ccccc1)Cc1ccccn1)c1cccs1 (centres undefined)	66.35
OC1(CN2CCCC2)CCCN(Cc2c[nH]c(CC3CCCC3)n2)C1 (centres undefined)	109.3
Cc1ccc(C(=O)N2CCn3c(COCC4CC4)cnc3C2C)nc1.O=C(O)C(F)(F)F (centres undefined)	-9.703
CCOCCCn1c(NC(=O)c2cc(C)on2)nc2ccccc21	59.74
Cn1ccnc1CN(Cc1ccccn1)Cc1ccccc1Cl.O=C(O)CC(O)(CC(=O)O)C(=O)O	102.4
CCc1c(C)nc2cc(C3CCN(Cc4ccncc4C)C3)nn2c1O (centres undefined)	-4.904
O=C(O)C(F)(F)F.O=C(O)C(F)(F)F.c1cnc(N2CCC3(CCN(Cc4ccncc4)CC3)CC2)nc1	6.802
Cc1[nH]/c(=N/C(=O)Cn2nc(N3CCOCC3)ccc2=O)sc1C	-6.271
COCCC(=O)N1CC[C@@H](N2CCOCC2)[C@@H]1Cc1ccccc1.O=C(O)C(F)(F)F	-10.34
CC(C)CCC1=NC2(CCN(C(=O)N3CCN(C)CC3)CC2)C(=O)N1	15.27
Cc1cc(N2CCC(c3nnc(CN(C)C)n3C3CC3)CC2)ccn1	-0.4086
Cc1ccc(CNC(c2cccc(F)c2)c2nccn2C)o1.Cl (centres undefined)	79.6
CC(C)(C)[S+]([O-])CCNC(=O)c1csc(NC2CC2)n1 (centres undefined)	-16.11
CCS(=O)(=O)N1CCC2(CCCN(Cc3cc(OC)ccc3F)C2)C1 (centres undefined)	24.11
Cc1nc(CN(C)C)cc(N2CCCC(COc3ccc(F)cc3)C2)n1 (centres undefined)	82.2
CC(Cn1cccn1)NCc1csc(COc2ccccc2)n1 (centres undefined)	96.83
CC(C)(C)n1cc(C(=O)NCCCn2ccnc2)c2cccnc21	-4.729
Cn1nc(CNC(=O)c2ccc(OC(F)(F)F)cc2)c2c1CCOC2	-19.12
c1cnc(N2C[C@@H]3CC[C@H](C2)N(Cc2ccsc2)C3)nc1	15.45
COc1cccc(CNCCNS(=O)(=O)Cc2ccccc2)c1	-28.9

SMILES	Percent Effect [%]
O=C(Nc1ccc(=O)n(Cc2ccccc2Cl)c1)C1CC1	42.02
CC(C)c1cc(NCC(O)c2ccc(F)cc2)n2nccc2n1 (centres undefined)	13.68
CCN1CCC2(CC1)OCCN2C(=O)c1ccc(OC)c(Cl)c1.Cl	7.471
CC(C)c1nc(N2CCC(N3CCSCC3)CC2)c2cnn(C)c2n1	-6.323
CCc1ccc(CN2C[C@H](OCC(=O)N(C)C)[C@H]3COC[C@H]32)o1.O=C(O)C(F)(F)F	13.05
CSc1ncccc1C(=O)N1C[C@H]2CC[C@@H]1CN(C(=O)N(C)C)C2	-1.597
OCC1N(Cc2ccc(F)cc2)[C@H]2CC[C@]1(O)CC2 (some centres undefined)	36.63
O=S(=O)(N1CCOCC1)N1CCCC(c2ccccn2)C1 (centres undefined)	-20.74
c1ccc(-c2nc3c(c(NCCn4cccc4)n2)CCNCC3)nc1	-4.2
CCc1n[nH]c(C(=O)NCCn2nccc2C)c1C	66.56
COc1ccc(F)cc1C(=O)N1C[C@H]2C[C@H](OC)C[C@H]2C1	-3.804
c1ccc(-c2cnc(CN3CCCC3Cn3cccn3)o2)cc1 (centres undefined)	7.104
Cc1cc(N2CCCC2c2nnc3n2CCCCC3)nc(C)n1 (centres undefined)	66.84
CC(C)CCNC(=O)c1csc(NC2CC2)n1	43.35
CCn1nc(C)c(-c2cncn2Cc2ccccc2CN(C)C)c1C.Cl	2.066
CC(=O)N1CCC2(CC1)COCCN2Cc1ccc(F)cc1.O=C(O)C(F)(F)F	-4.953
Cc1cc(NCCSc2nccn2C)n2nc(C)c(C)c2n1	72.35
O=C(O)C(F)(F)F.O=C(O)C(F)(F)F.c1cncc(CN2CC[C@H]3O[C@@H](COCC4CCOCC4)CC[C@H]32)c1	-5.632
CN1CCN(S(=O)(=O)c2ncn(C)c2Cl)CC1	-34.66
c1ccc(CO[C@@H]2CN(Cc3ccoc3)[C@@H]3COC[C@@H]32)nc1	52.89
CCN(CC)c1ccc2ccc(C(=O)N3CCCCO3)cn12.O=C(O)C(F)(F)F	56.41
O=C1CN(Cc2nnc(-c3ccccc3Br)o2)CCN1	14.67
Cn1c(C2CC2)nc2c1CCN(CC(=O)Nc1nncs1)C2	13.67
CC(C)OCCCN(Cc1ccncc1)Cc1cc(F)ccc1F.Cl	-8.981
CCS(=O)(=O)Nc1ccc2c(c1)C1(CCOCC1)CN2C.O=C(O)C(F)(F)F	36

SMILES	Percent Effect [%]
CN1C(=O)CCC12CCN(c1ccc(C#N)cn1)CC2.O=C(O)C(F)(F)F	8.745
O=C(O)Cn1ccc(=O)c2cc(Cl)ccc21	63.91
Cl.N#Cc1ccc(NC(=O)C2CSCN2)cc1 (centres undefined)	75.04
CC(C)NC(=O)CC1COC2(CCN(Cc3cccnc3)CC2)C1.O=C(O)C(F)(F)F.O=C(O)C(F)(F)F (centres undefined)	-3.493
COCCNC(=O)c1cccnc1Oc1ccc(Cl)cc1	50.01
CS(=O)(=O)NC[C@H]1OC[C@H]2CN(Cc3ccsc3)CC[C@H]21.O=C(O)C(F)(F)F	-31.27
Cl.O[C@@H]1CN(Cc2ccc(F)c(F)c2)CC[C@H]1NCc1ccccn1	-13.15
O=C(O)c1cc(/C=C/c2ccccc2)ncn1	-25.85
Cc1cccnc1CN(C)C(C(=O)O)c1ccc(-c2ccn[nH]2)cc1 (centres undefined)	46.05
COCC(=O)N1CCC(c2cc3ncccc3c(O)n2)CC1	10.22
O=C(O)C(F)(F)F.c1cncc(N2CC[C@@H]3CN(CC4CC4)C[C@@H]3C2)c1	-51.37
CC(C)N1CCC2(CCCNC2)C1=O.Cl (centres undefined)	-7.448
CS(=O)(=O)CCC(=O)Nc1cnn(-c2ccccc2Cl)c1	-2.43
O=C(O)C(F)(F)F.O=C(O)C(F)(F)F.c1cncc(N2CCCn3nnc(CN4CCCCC4)c3C2)c1	0.6199
O=C(CN1CCCC(c2ccn[nH]2)C1)Nc1nc2c(s1)CCCC2 (centres undefined)	102.5
O=C(O)C(F)(F)F.O=C(c1ccc2ccccc2n1)N1CCC2(CCN2c2ncccn2)C1 (centres undefined)	-9.605
CCCc1nc(N2CCCCCC2)c2c(n1)c(C)nn2CC	50.35
CSc1[nH]nc(NC(=O)c2ccncc2)c1C#N	6.331
CC(C)c1cc(C(=O)N2CCCC(n3cncn3)C2)n[nH]1 (centres undefined)	-20.76
CCOCC(=O)N1CCC(c2cc3ncccc3c(O)n2)CC1	-9.964
O=C(O)C(F)(F)F.O=C(c1ncccn1)N1CCC2(CC1)COC(COc1ccccn1)C2 (centres undefined)	-42.8
O=C(CCC1CCCO1)NS(=O)(=O)c1ccc(Cl)cc1 (centres undefined)	2.708
O=C(Cc1cnc(-c2c(Cl)cccc2Cl)s1)N1CCOCC1	-11.24
OCC1CCN(c2ccc(NCc3ccsc3)nc2)CC1	11.8
CCOCC(=O)Nc1ccc(-n2ccc(C(N)=O)n2)cc1	15.42

SMILES	Percent Effect [%]
CN1CCCN(C(=O)c2cnsn2)c2cc(F)ccc21	-35.83
Cc1cc(-n2cnnn2)n2ncnc2n1	-4.919
Cc1nccn1CCCn1cncc1-c1ccc2c(c1)CCC(C)N2C.Cl (centres undefined)	8.681
CN(C)S(=O)(=O)N1C[C@H]2C[C@H](C(=O)NCc3ccccc3)[C@@H](C1)O2	-32.32
COc1cccc(CN2CCCC2c2ccc[nH]2)c1 (centres undefined)	-7.682
CC1(c2ccccc2)CCCN(Cc2cncn2C2CC2)C1 (centres undefined)	105.6
CC(C)n1cc(C(=O)NC2CCS(=O)(=O)C2)c2ccccc2c1=O (centres undefined)	-0.4948
CCCOC1CCCN(c2nc(COC)nc3c2cnn3C)C1 (centres undefined)	67.42
CCOCC1CN(Cc2cccnc2)Cc2nn(C)cc21.O=C(O)C(F)(F)F.O=C(O)C(F)(F)F (centres undefined)	-34.52
Cc1cccc(Cc2cc(C)nc(C3CCCNC3)c2)c1 (centres undefined)	-6.804
CNC(=O)C1CNCCN1C(=O)c1ccc(C(F)(F)F)nc1C.Cl (centres undefined)	13.87
O=C(CCNc1ncccn1)NCc1csc(Br)c1	2.477
CCOC1COC2(CCN(Cc3ccc(F)cc3)CC2)C1.O=C(O)C(F)(F)F (centres undefined)	-14.13
CN(C)C(=O)N1C[C@@H]2CC[C@H](C1)N(Cc1nnc(-c3ccccc3)o1)C2	16.99
Oc1cc(C2CCCN(Cc3cccs3)C2)nc(-c2ccccn2)n1 (centres undefined)	99.87
Cc1nc(CN2CCCN(C(=O)COCC3CC3)CC2)cs1	36.12
COC(=O)CSc1nnc(CCNC(=O)OC(C)(C)C)o1	12.63
CC(C)c1cc(C(=O)NC2CCN(CC(N)=O)CC2)nn1C(C)(C)C	17.37
CC(c1ccccc1Cl)N(C)Cc1nc2c(cnn2C)c(=O)[nH]1 (centres undefined)	-6.582
CCn1ncc(CN2CCc3c(nc(-c4cccnc4)[nH]c3=O)C2)c1C	-178.1
COc1cc(CNCC(O)c2cccc(F)c2)cc2c1OCO2.Cl (centres undefined)	-9.248
CC(c1ccccn1)N(C)Cc1cccc(C(=O)Nc2nccn2C)c1 (centres undefined)	74
C=C/C=c1\c(=C/C)oc2c(NCc3ccccc3)ncnc12	-0.4342
c1csc(-c2noc(CNCCn3cccn3)n2)c1	-3.991
